PubChem BioAssay AID1159580 (chemical genetic matrix, 2015)
Out of some 5,500 compounds screened, about 2,000 (36%) were called active. About 18% were inconclusive and are not listed. No stated cut-off is given here; in the data, active means normalized growth mostly below about 0.91 (no sharp cut-off); inconclusive means no clear call, values can overlap the other calls; inactive means mostly above about 0.92. The list shows a part of the results.

Assay: chemical genetic growth profiling, strain panel (AID 1159580);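 further: tested at 20 µM; growth read once vehicle control cultures reached saturation at 30 °C; 1 = growth at the plate median or of vehicle wells; lower values mean less growth of the strain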
Details: S. cerevisiae deletion strains, growth OD
[1] = locus YDL101C, strain DUN1, hits give low values
[2] = locus YHR030C, strain SLT2, hits give low values

Measured: normalized growth

Cc1ccc2nc(-c3ccc4c(c3)OCCO4)cn2c1
inactive: locus YAR019C, strain CDC15, hits give low values 0.981 | locus YBL105C, strain PKC1, hits give low values 0.98 | locus YBR135W, strain CKS1, hits give low values 0.984 | locus YBR136W, strain MEC1, hits give low values 0.983 | locus YBR160W, strain CDC28, hits give low values 0.978 | locus YDL017W, strain CDC7, hits give low values 0.985 | locus YDL028C, strain MPS1, hits give low values 0.984 | [1] 0.988 | locus YDL108W, strain KIN28, hits give low values 0.982 | locus YDL132W, strain cdc53, hits give low values 0.982 | locus YDL214C, strain PRR2, hits give low values 0.958 | locus YDR052C, strain DBF4, hits give low values 0.988 | locus YDR054C, strain cdc34, hits give low values 0.97 | locus YDR226W, strain ADK1, hits give low values 0.99 | locus YDR477W, strain SNF1, hits give low values 0.967 | locus YER123W, strain YCK3, hits give low values 0.941 | locus YER133W, strain GLC7, hits give low values 0.966 | locus YFL009W, strain cdc4, hits give low values 0.981 | locus YFL029C, strain CAK1, hits give low values 0.974 | locus YFR003C, strain YPI1, hits give low values 0.983 | locus YFR019W, strain FAB1, hits give low values 0.963 | locus YFR028C, strain CDC14, hits give low values 0.976 | locus YGR040W, strain KSS1, hits give low values 0.953 | locus YGR052W, strain FMP48, hits give low values 1.04 | locus YGR092W, strain DBF2, hits give low values 0.929 | [2] 0.986 | locus YHR079C, strain IRE1, hits give low values 0.966 | locus YHR082C, strain KSP1, hits give low values 1.01 | locus YHR205W, strain SCH9, hits give low values 0.956 | locus YIL147C, strain SLN1, hits give low values 0.983 | locus YJL095W, strain BCK1, hits give low values 0.984 | locus YJL128C, strain PBS2, hits give low values 0.969 | locus YJL157C, strain FAR1, hits give low values 0.944 | locus YJR016C, strain ILV3, hits give low values 0.983 | locus YJR066W, strain TOR1 (second series), hits give low values 0.911 | locus YJR066W, strain TOR1, hits give low values 1 | locus YKL048C, strain ELM1, hits give low values 0.959 | locus YKL067W, strain YNK1, hits give low values 0.967 | locus YKL101W, strain HSL1, hits give low values 0.951 | locus YKL193C, strain SDS22, hits give low values 0.983 | locus YKL203C, strain TOR2, hits give low values 1.01 | locus YLR113W, strain HOG1, hits give low values 0.899 | locus YLR133W, strain CKI1, hits give low values 0.956 | locus YLR403W, strain SFP1, hits give low values 0.947 | locus YML070W, strain DAK1, hits give low values 0.938 | locus YMR001C, strain CDC5, hits give low values 0.987 | locus YMR205C, strain PFK2 (second series), hits give low values 0.97 | locus YMR277W, strain FCP1, hits give low values 0.982 | locus YNL006W, strain LST8, hits give low values 0.989 | locus YNL020C, strain ARK1, hits give low values 0.961 | locus YNL161W, strain CBK1, hits give low values 0.974 | locus YNL183C, strain NPR1, hits give low values 0.996 | locus YNL207W, strain RIO2, hits give low values 0.978 | locus YNL222W, strain SSU72, hits give low values 0.979 | locus YNL307C, strain MCK1 (second series), hits give low values 0.94 | locus YOL078W, strain AVO1, hits give low values 0.98 | locus YOL136C, strain PFK27, hits give low values 0.929 | locus YOR061W, strain CKA2, hits give low values 0.966 | locus YOR119C, strain RIO1, hits give low values 0.997 | locus YOR231W, strain MKK1, hits give low values 0.932 | locus YOR329C, strain SCD5, hits give low values 0.985 | locus YPL031C, strain PHO85, hits give low values 0.958 | locus YPL153C, strain RAD53, hits give low values 0.947 | locus YPL204W, strain HRR25, hits give low values 0.935 | locus YPL209C, strain IPL1, hits give low values 0.978 | locus YPL256C, strain CLN2, hits give low values 0.923 | locus YPR025C, strain CCL1, hits give low values 0.981 | locus YPR106W, strain ISR1, hits give low values 0.973 | locus YPR111W, strain DBF20, hits give low values 0.965 | strain NNK1, hits give low values 0.975 | strain TSCII, hits give low values 0.986

COC(=O)C/C(N)=C(\C#N)C(=O)OC
inactive: locus YAL013W, strain DEP1, hits give low values 1 | locus YBR229C, strain ROT2, hits give low values 0.984 | locus YCL061C, strain MRC1, hits give low values 1.02 | [1] 1.03 | locus YDR150W, strain NUM1, hits give low values 1.01 | locus YEL061C, strain CIN8, hits give low values 0.994 | locus YGR078C, strain PAC10, hits give low values 1.05 | [2] 1.08 | locus YHR087W, strain rtc3, hits give low values 0.944 | locus YJL187C, strain SWE1, hits give low values 1.02 | locus YJR043C, strain POL32, hits give low values 1.02 | locus YJR075W, strain HOC1, hits give low values 1.01 | locus YKL190W, strain CNB1, hits give low values 0.986 | locus YLR039C, strain RIC1, hits give low values 0.993 | locus YLR058C, strain SHM2 (second series), hits give low values 0.983 | locus YLR085C, strain ARP6, hits give low values 0.995 | locus YLR262C, strain YPT6, hits give low values 0.982 | locus YML094W, strain GIM5, hits give low values 0.982 | locus YMR219W, strain ESC1, hits give low values 0.982 | locus YMR263W, strain SAP30, hits give low values 1.02 | locus YNL153C, strain GIM3, hits give low values 1.04 | locus YNL298W, strain CLA4 (second series), hits give low values 0.999 | locus YNL322C, strain KRE1, hits give low values 1.01 | locus YNR030W, strain Alg12, hits give low values 1.03 | locus YPL055C, strain LGE1, hits give low values 0.975 | locus YPL241C, strain CIN2, hits give low values 1.01 | locus YPR135W, strain CTF4, hits give low values 1.08
